The values that follow come from PubChem BioAssay (Tox21).

A number with no mark means an inactive call. Calls of active or inactive are those of the source. Unless noted, calls come from the whole dose curve; as a rule, active = well fitted curve in the direction sought with a large enough effect in the repeat runs; inconclusive = weak or mixed curves; inactive = no such curve, though single readings can be large; an effect the other way counts as inactive or inconclusive.

Assay [1] is described as follows: qHTS assay to identify small molecule antagonists of the glucocorticoid receptor (GR) signaling pathway - cell viability counter screen (AID 720693). Note: nearly all actives have a fitted effect of over 55% in size. Note: potency is the fitted concentration of half-maximal effect. A general note: In qHTS, concentration-response curves come from the screen itself.
A short description of assay [2]: qHTS assay for identifying genotoxic compounds that show differential cytotoxicity against isogenic chicken DT40 cell lines with known DNA damage response pathways - wild type cell line (AID 743012). Note: nearly all actives have a fitted effect of over 60% in size. Note: potency is the fitted concentration of half-maximal effect. The method in brief:
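CellTiter-Glo luminescence readout of viability in wild type DT40 cells after 40 h compound exposure at 37 C/5% CO2; 300 cells/well; reagent incubated 30 min at room temperature before reading.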

Assay [3] can be described thus: qHTS assay for identifying genotoxic compounds that show differential cytotoxicity against isogenic chicken DT40 cell lines with known DNA damage response pathways - Rev3 mutant cell line (AID 743014). Note: nearly all actives have a fitted effect of over 55% in size. Note: potency is the fitted concentration of half-maximal effect.
A short description of assay [4]: qHTS assay for identifying genotoxic compounds that show differential cytotoxicity against isogenic chicken DT40 cell lines with known DNA damage response pathways - Rad54/Ku70 mutant cell line (AID 743015). Note: nearly all actives have a fitted effect of over 60% in size. Note: potency is the fitted concentration of half-maximal effect.
The nature of assay [5]: qHTS assay to identify small molecule antagonists of the androgen receptor (AR) signaling pathway - cell viability counter screen (AID 743033; note: nearly all actives have a fitted effect of over 45% in size; note: potency is the fitted concentration of half-maximal effect).
Assay [6] can be described thus: qHTS assay to identify small molecule antagonists of the thyroid receptor (TR) signaling pathway - cell viability counter screen (AID 743064). Note: nearly all actives have a fitted effect of over 50% in size. Note: potency is the fitted concentration of half-maximal effect. Summed up: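 Fluorescence from CellTiter-Fluor, added after 23.5 h exposure at 37 °C, reported viability of GH3.TRE-Luc cells co-treated with compound and 1 nM T3. Measured in the same wells as the luciferase TR readout.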

The nature of assay [7]: qHTS assay to identify small molecule antagonists of the thyroid receptor (TR) signaling pathway (AID 743065). Note: nearly all actives have a fitted effect of over 55% in size. Note: potency is the fitted concentration of half-maximal effect. The method in brief: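 GH3.TRE-Luc rat pituitary cells carrying two TR response elements driving luciferase were plated for 4 h, given compound plus 1 nM T3 (final), and incubated 23.5 h at 37 C. ONE-Glo luminescence measured reporter inhibition; CellTiter-Fluor fluorescence tracked cytotoxicity.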

Assay [8] deals with thyroid hormone receptor (rat, GH3 cells). The experiment in a line: qHTS assay to identify small molecule agonists of the thyroid receptor (TR) signaling pathway (AID 743066; calls by dose curve; note: potency is the fitted concentration of half-maximal effect).
The target in assay [9] is Estrogen receptor (Homo sapiens) (UniProt P03372). The assay is described as follows: qHTS assay to identify small molecule antagonists of the estrogen receptor alpha (ER-alpha) signaling pathway (AID 743069; active = well fitted curve in the direction sought with a large enough effect in the signal ratio in the repeat runs, not every such curve was filed as active; inconclusive = weak or mixed curves, or effect the other way; inactive = no such curve, though single readings can be large or run the other way; the % refers to the signal ratio; note: potency is the fitted concentration of half-maximal effect). Summed up:
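Screening used a UAS-driven beta-lactamase reporter integrated into HEK293 cells expressing ER-alpha, stimulated with 17beta-estradiol alongside test compounds over 18 hr at 37C; signal came from LiveBLAzer B/G FRET fluorescence.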

Assay [10] can be described thus: qHTS assay to identify small molecule antagonists of the estrogen receptor alpha (ER-alpha) signaling pathway using the BG1 cell line (AID 743080; calls by dose curve;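 note: BG1 cells stimulated with 17beta-estradiol alongside compound; nearly all actives have a fitted effect of over 25% in size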; note: potency is the fitted concentration of half-maximal effect). The method in brief: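 Endogenous full-length ER-alpha in BG1-Luc-4E2 cells drives a stably integrated 4×ERE luciferase gene; compounds were tested against 17beta-estradiol over 21.5 h, with luminescence and multiplexed viability fluorescence recorded.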

Assay [11] can be described thus: qHTS assay to identify small molecule antagonists of the estrogen receptor alpha (ER-alpha) signaling pathway using the BG1 cell line - cell viability counter screen (AID 743081).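 Note: compound given together with 17beta-estradiol as the ER stimulus; nearly all actives have a fitted effect of over 45% in size.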 Note: potency is the fitted concentration of half-maximal effect.
Another assay concerns the target Aromatase (Homo sapiens) (UniProt P11511). The assay is described as follows: qHTS assay to identify aromatase inhibitors (AID 743083). Note: nearly all actives have a fitted effect of over 55% in size. Note: potency is the fitted concentration of half-maximal effect.
A short description of assay [12]: qHTS assay to identify aromatase inhibitors - cell viability counter screen (AID 743084). Note: potency is the fitted concentration of half-maximal effect.
Assay [13] concerns the target Androgen receptor (Homo sapiens) (UniProt P10275). The assay is described as follows: qHTS assay to identify small molecule antagonists of the androgen receptor (AR) signaling pathway using the MDA cell line (AID 743042; note: nearly all actives have a fitted effect of over 55% in size; note: potency is the fitted concentration of half-maximal effect). The method in brief:
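MDA-kb2 cells (human breast carcinoma, stably carrying an MMTV-luciferase reporter responsive to AR and GR) were plated at 3,000 cells/well and preincubated 5 hr at 37C, then given compound plus R1881 agonist for 16 h. ONE-Glo luminescence was read.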

Assay [14] in a line: qHTS assay to identify small molecule antagonists of the estrogen receptor alpha (ER-alpha) signaling pathway - cell viability counter screen (AID 743074; calls by dose curve; note: nearly all actives have a fitted effect of over 45% in size; note: potency is the fitted concentration of half-maximal effect).
In assay [15] the target is Androgen receptor (Homo sapiens) (UniProt P10275). The assay is described as follows: qHTS assay to identify small molecule agonists of the androgen receptor (AR) signaling pathway using the MDA cell line (AID 743040; note: nearly all actives have a fitted effect of over 20% in size). Summed up: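 Agonist activity is measured as luciferase luminescence in human MDA-kb2 cells whose MMTV reporter responds to both AR and GR. Compounds in DMSO incubate 16 h at 37C, 0% CO2, and ONE-Glo is read after 30 min.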

Assay [16] has as its target Estrogen receptor (Homo sapiens) (UniProt P03372). The experiment in a line: qHTS assay to identify small molecule agonists of the estrogen receptor alpha (ER-alpha) signaling pathway (AID 743075; calls by dose curve). The settings on record: HEK293 ER-alpha-UAS-bla, beta-lactamase FRET ratio, 18 h; activation: at 70.1 µM (top of the series).
Assay [17] shares this target. The assay is described as follows: qHTS assay to identify small molecule agonists of the estrogen receptor alpha (ER-alpha) signaling pathway using the BG1 cell line (AID 743079). Note: nearly all actives have a fitted effect of over 20% in size. The settings on record: BG1Luc4E2 cells, ERE-luciferase agonist, 22 h; at 70.3 µM (top of the series).
Assay [18] in a line: qHTS assay to identify small molecule antagonists of the androgen receptor (AR) signaling pathway using the MDA cell line - cell viability counter screen (AID 743041; note: nearly all actives have a fitted effect of over 45% in size). The method in brief:
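qHTS viability read-out; MDA-kb2 AR-luc; R1881-stimulated; 16 h exposure at 37C, 0% CO2; CellTiter-Fluor, 30 min; fluorescence intensity.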
% is set by controls: 0 for no effect and ±100 for the full control effect.

Estrogen receptor (Homo sapiens), sequence (P03372 whole entry, looked up): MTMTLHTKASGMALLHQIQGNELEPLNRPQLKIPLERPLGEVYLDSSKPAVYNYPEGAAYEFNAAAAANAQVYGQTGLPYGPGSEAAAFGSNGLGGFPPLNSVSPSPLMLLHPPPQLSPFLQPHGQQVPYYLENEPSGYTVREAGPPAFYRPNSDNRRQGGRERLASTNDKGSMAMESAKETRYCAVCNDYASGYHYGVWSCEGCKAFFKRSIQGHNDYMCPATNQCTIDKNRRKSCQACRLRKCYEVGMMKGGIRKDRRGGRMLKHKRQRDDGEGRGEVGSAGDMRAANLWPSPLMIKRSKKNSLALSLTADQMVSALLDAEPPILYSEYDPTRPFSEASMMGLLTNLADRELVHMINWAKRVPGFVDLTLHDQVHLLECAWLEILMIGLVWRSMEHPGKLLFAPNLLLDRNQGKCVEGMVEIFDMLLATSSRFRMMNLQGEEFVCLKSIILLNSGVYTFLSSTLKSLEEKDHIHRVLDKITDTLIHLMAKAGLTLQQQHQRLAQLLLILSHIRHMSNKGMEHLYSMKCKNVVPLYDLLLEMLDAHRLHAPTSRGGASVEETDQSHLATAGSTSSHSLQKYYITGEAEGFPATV
Aromatase (Homo sapiens), sequence (P11511 whole entry, looked up): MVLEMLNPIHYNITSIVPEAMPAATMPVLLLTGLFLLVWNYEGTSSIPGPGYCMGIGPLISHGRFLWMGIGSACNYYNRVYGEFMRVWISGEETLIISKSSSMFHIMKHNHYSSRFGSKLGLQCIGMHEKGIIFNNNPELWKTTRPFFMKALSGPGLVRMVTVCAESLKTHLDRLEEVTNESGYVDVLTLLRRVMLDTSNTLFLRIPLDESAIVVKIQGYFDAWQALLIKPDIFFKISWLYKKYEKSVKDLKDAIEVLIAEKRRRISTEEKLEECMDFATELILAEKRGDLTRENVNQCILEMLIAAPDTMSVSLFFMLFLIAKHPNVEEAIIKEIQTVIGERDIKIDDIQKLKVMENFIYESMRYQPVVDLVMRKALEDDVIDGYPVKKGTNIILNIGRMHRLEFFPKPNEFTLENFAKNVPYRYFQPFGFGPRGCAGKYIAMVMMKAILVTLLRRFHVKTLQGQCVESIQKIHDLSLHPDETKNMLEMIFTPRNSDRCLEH
Androgen receptor (Homo sapiens), sequence (P10275 whole entry, looked up): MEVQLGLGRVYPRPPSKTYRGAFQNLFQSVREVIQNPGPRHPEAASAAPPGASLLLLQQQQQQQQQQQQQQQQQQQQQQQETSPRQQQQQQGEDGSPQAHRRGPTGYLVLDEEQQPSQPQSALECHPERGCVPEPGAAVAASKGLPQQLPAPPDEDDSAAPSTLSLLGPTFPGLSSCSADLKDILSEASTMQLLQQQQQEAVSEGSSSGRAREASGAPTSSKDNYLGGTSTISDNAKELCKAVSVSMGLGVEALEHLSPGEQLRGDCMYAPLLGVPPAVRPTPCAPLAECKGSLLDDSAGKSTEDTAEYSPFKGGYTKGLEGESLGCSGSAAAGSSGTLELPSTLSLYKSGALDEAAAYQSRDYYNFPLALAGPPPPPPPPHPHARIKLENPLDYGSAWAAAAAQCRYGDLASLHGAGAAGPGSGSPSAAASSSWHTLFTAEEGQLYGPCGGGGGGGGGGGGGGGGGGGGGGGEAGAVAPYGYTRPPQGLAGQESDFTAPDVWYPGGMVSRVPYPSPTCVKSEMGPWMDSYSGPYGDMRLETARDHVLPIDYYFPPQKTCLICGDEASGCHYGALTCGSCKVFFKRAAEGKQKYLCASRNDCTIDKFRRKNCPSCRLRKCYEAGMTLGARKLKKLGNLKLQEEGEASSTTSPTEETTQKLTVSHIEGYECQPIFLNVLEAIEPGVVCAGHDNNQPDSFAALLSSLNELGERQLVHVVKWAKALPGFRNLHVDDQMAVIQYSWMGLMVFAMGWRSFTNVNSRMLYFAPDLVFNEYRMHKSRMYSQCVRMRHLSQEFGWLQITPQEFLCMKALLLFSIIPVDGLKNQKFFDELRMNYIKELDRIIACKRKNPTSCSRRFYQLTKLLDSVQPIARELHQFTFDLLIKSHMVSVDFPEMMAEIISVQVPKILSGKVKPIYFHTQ

Turning to `Oc1ccc(C2(c3ccc(O)cc3)CC3CC2C2CCCC32)cc1` (stereo unspecified), the Potency entry in assay [1], in [2], in [3], in assay [4], in [8] and in assay [11] was “inactive” each time. Besides, the Potency in assay [5] is 47 µM (active); in assay [6] it was 26.2 µM (active); in assay [7], 29.4 µM (active); in [9], 59.2 nM [inconclusive] (active); in assay [10], 1.31 µM (active); with Aromatase (Homo sapiens), 1.86 µM (active). For the same molecule, in [12], the Potency is 33 µM (active).

Regarding `Cc1cc(O)c(C(C)(C)C)cc1Sc1cc(C(C)(C)C)c(O)cc1C`, the Potency is 10.9 µM (active) in assay [1]; 21.6 µM (active) in assay [2]; 12.2 µM (active) in assay [3]; 12.2 µM (active) in assay [4]; 15.5 µM (active) in [5]; 24.3 µM (active) in assay [13]. For the same molecule, the Potency is 2.43 µM (active) in assay [7]; 17.3 µM (active) in [14]; 54.4 µM (active) in assay [11]; 13.7 µM (active) with Aromatase (Homo sapiens); 30.6 µM (active) in assay [12]. In addition, the Potency entry in [8] was “inactive”.

For `CCCCCCCC/C=C/CCCCCCCC1=NCCN1CCO`, the Potency in [1] is 49 µM (active); in [2], 12.2 µM (active); in [3], 13.7 µM (active); in [4], 13.7 µM (active); in assay [6], 21.7 µM (active); in [7], 21.7 µM (active). Also, the Potency (in the assay with Aromatase (Homo sapiens); in assay [12]) was 48.6 µM (active) in each case. The Potency result in assay [15], in assay [13] and in assay [8] was “inactive” throughout.

Turning to `O=C(Oc1ccccc1)c1ccccc1C(=O)Oc1ccccc1`, the Potency entry in assay [1], in assay [15], in [8], in [14], in assay [16] and in [11] was “inactive” in each case. Further, the Potency is 19.3 µM (active) in [2], 34.4 µM (active) in [3], 17.2 µM (active) in assay [4] and 54.5 µM (active) in assay [13]. Moreover, in assay [17], the activation was -7.29%.

With `Cc1cccc(S(=O)(=O)O)c1C`, the Potency entry in [1], in assay [2], in assay [3], in assay [4], in assay [5] and in assay [6] was “inactive” in each case. For the same molecule, the Potency result in assay [7], in assay [8], in assay [9], in assay [14], in [16] and in assay [10] was “inactive” throughout. For the same molecule, the Potency result (in assay [11]; with Aromatase (Homo sapiens); in assay [12]) was “inactive” throughout. Further, the activation in [17] is -6.85%.

On to `CCCC(C)c1ccccc1O` (stereo unspecified), for which the Potency entry in [1], in assay [18], in assay [8], in assay [9], in assay [14] and in assay [16] was “inactive” throughout. Moreover, the Potency entry in assay [10], in assay [11] and in [12] was “inactive” in each case. In addition, the Potency in assay [2] is 48.6 µM (active); in [3] it was 24.3 µM (active); in assay [4], 61.1 µM (active).

On to `CNCc1cc(F)ccc1Oc1ccc(Cl)c(Cl)c1`, for which the Potency result in assay [1], in [14], in [16], in assay [11] and in assay [12] was “inactive” each time. Moreover, the Potency in assay [2] was 13.7 µM (active); in assay [4], 13.7 µM (active); in [6] it was 30.6 µM (active); in assay [7] it was 30.6 µM (active).

Turning to `CC(C)(C)CC(C)(C)c1ccc(O)c(Cc2ccc(Cl)cc2Cl)c1`, the Potency in [1] was 10.7 µM (active); in assay [2], 26.6 µM (active); in [4], 26.6 µM (active); in assay [7], 6.68 µM (active); in assay [8] it was 2.11 µM (active); in [14] it was 23.9 µM (active). Besides, the Potency entry (in assay [5]; in assay [15]; in [18]; in assay [13]; with Aromatase (Homo sapiens); in assay [12]) was “inactive” throughout.
